Source: PubChem BioAssay AID602252 (Broad Institute, 2012)
Out of some 300,000 compounds screened, about 2,700 (0.9%) were called active.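 How the source made its calls: active means mean inhibition of at least 30% with at least half of replicates also reaching 30%; inconclusive means no clear call, values can overlap the other calls; inactive means the rest.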 For the sample, actives were picked, then their nearest neighbours and some compounds at random.

biological target: Golgi-associated PDZ and coiled-coil motif-containing protein (Homo sapiens) (UniProt Q9HD26); assay: untagged CAL PDZ binding inhibitors, primary screen, biochemical, fluorescence polarization, HTS (AID 602252); conditions: purified CAL PDZ, TMR-peptide fluorescence polarization, 1 h; at 24.9 µM; hits give high values;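 further: 0% = DMSO neutral control and 100% = excess unlabeled competitor peptide PRC23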

inhibition, active:
O=C(O)CN(Cc1ccco1)S(=O)(=O)c1ccc(F)cc1 41.2%
Cc1cccc(NC(=O)/C(=C\c2ccco2)NC(=O)c2ccccc2)c1 79.4%
COCCN1C(=O)c2oc3c(C)cc(C)cc3c(=O)c2C1c1cccc(O)c1 (stereo not given) 47.9%
Cc1cc(=O)oc2cc(OCC(=O)Nc3nnc(C4CC4)s3)ccc12 51.4%
O=C(C1CCN(C2CCN(Cc3cccc4c3OCO4)CC2)CC1)N1CCOCC1 37.8%
CSCCC(NS(=O)(=O)c1ccc(C)cc1)C(=O)N1CCCC1 (stereo not given) 68.8%
Cc1ccc(OCC(=O)Nc2ccc(-c3nc4ncccc4o3)cc2)cc1 46%
O=C1NCC(c2ccccc2)(c2ccccc2)C(=O)N1 41.9%
CC1(C)CC(N2CCN(C(c3ccccc3)c3ccccc3)CC2)=CC(=[N+]2CCCCC2)C1 46.7%
COc1cccc(CNC(=O)CCC2CCCN(C(=O)c3ccoc3C)C2)c1 (stereo not given) 56.3%
Cn1c(CCC(=O)Nc2ccccc2F)nnc1SCC(=O)Nc1ccccc1Cl 63.9%
N#CCCN1CCN(S(=O)(=O)c2ccc(S(=O)(=O)NC3CCCCC3)cc2)CC1 49.3%
Cc1ccc(C(=O)OC(C)CN2CCOCC2)cc1 (stereo not given) 70.2%

inhibition, inactive:
Cc1cccc(OCC(O)CN2CCN(S(=O)(=O)c3ccc(C)cc3C)CC2)c1 (stereo not given) 1.68%
O=C(COC(=O)CNC(=O)c1ccccc1F)NCC(F)(F)F -0.464%
Cn1cccc1/C=C1\SC(=O)N(CC(=O)Nc2ccc(F)cc2)C1=O -5.97%
Cc1ccc(S(=O)(=O)NC[C@H]2O[C@@H](n3cnc4c(N)ncnc43)[C@H](O)[C@@H]2O)s1 -0.852%
COc1ccccc1C(=O)CSc1cccc[n+]1[O-] 1.87%
COc1ccc(-c2ccc3c(c2)C2CC3CCN2CCC#N)cc1 (stereo not given) -7.19%
O=C(CSc1nc2ccccc2c(=O)n1Cc1ccc(F)cc1)NCC1CCCO1 (stereo not given) 0.714%
C[C@H](O)[C@@H]1C(=O)N2CCc3ccc(N4CCOCC4)cc3[C@@H]2C[C@@H]1N(C)C(=O)C(C)(C)C -2.27%
O=C(NC(=S)Nc1ccc(NC(=O)c2cccs2)cc1)c1ccc([N+](=O)[O-])cc1 -2.58%
CCCn1c(=O)c(C(=O)Nc2cc(C)ccn2)c(O)c2ccccc21 -3.7%
COc1ccccc1C(=O)Nc1ccc(C)c(S(=O)(=O)N2CCCCC2)c1 -7.43%
C=CC[C@@H](CC(=O)N[C@@H](CO)Cc1ccccc1)C(=O)NCCOC(=O)[C@@H](CC=C)CC(=O)OC(C)(C)C -4.88%
COc1cccc(CC(=NO)c2cccc(OC)c2)c1 -7.29%
O=C1C(Cl)=C(Oc2ccccc2)C(=O)c2ccccc21 6.75%
CC(=O)c1c(C)[nH]c(C(=O)OCC(=O)Nc2cc(S(=O)(=O)N3CCCCC3)ccc2C)c1C -0.974%
Cc1cccc(C=CC(=O)c2ccc(Cl)cc2)c1 -5.84%
CC(C)N(C(=O)[C@H]1C[C@H](CC(=O)NC(C)(C)C)C(=O)N2CCc3c([nH]c4ccc(Cl)cc34)[C@]12C)C(C)C 1.76%
Cc1ccc(C(=O)Nc2ncccc2C)cc1S(=O)(=O)N1CCOCC1 -3.36%
O=C(COC(=O)COc1cccc(F)c1)NCC1CCCCC1 -0.678%
COc1ccc(NC(=O)NCc2ccc3c(c2)OCO3)c(OC)c1 -1.76%
O=S(=O)(Cc1ccc(Cl)cc1Cl)c1ccc(Cl)cc1 -1.54%
C=CC[C@@H](CC(=O)N[C@H](CO)Cc1ccccc1)C(=O)N[C@H](C)COC(=O)[C@@H](CC=C)Cc1ccc(F)cc1 4.91%
CC(C)(C)C(=O)Nc1cccc(-c2ccc[nH]2)n1 -1.63%
Cc1nn(-c2ccc(F)cc2)c(Cl)c1/C=C(/CCC(=O)O)c1nc2ccccc2s1 -3.19%
COc1ccccc1N(CC(=O)N1CCCCC1)S(=O)(=O)c1ccccc1 -3.76%
O=C(CNC(=O)c1cc(S(=O)(=O)N2CCOCC2)ccc1N1CCCC1)Nc1ccc(F)c(F)c1 -2.42%
CC(C)(C)NS(=O)(=O)NC(=O)C1=C(N2CCCC2)COC1=O -3.4%
O=C(O)c1ccc(NN=CC2=C(N3CCOCC3)/C(=C/c3ccccc3)CC2)cc1 -3.09%
O=S(=O)(Nc1ccc2ccccc2c1)N1CCCCC1 -5.99%
c1ccc(C(=NNc2nc3ccccc3s2)c2ccccn2)cc1 10.3%
COc1ccc(-c2noc(CCC(=O)N3CCN(c4cccc(C)c4)CC3)n2)cc1 -3.56%
CC(=NNC(=S)N1CCCCCC1)c1ccccn1 -1.44%
COc1cc(/C=C/c2ccc(/C=C/c3cc(OC)c(OC)c(OC)c3)cc2)cc(OC)c1OC -6.47%
COc1ccc(C)cc1NC(=O)CN1c2cccc3cccc(c23)S1(=O)=O -0.836%
COc1ccc(N2CCN(C(CNS(=O)(=O)c3ccc(C)cc3)c3ccccc3)CC2)cc1 (stereo not given) -2.12%
COc1ccc(-c2ccc(CCC(=O)O)n2-c2ccc(O)cc2)cc1 -0.609%
N=c1c2c(-c3ccccc3)c(-c3ccccc3)oc2ncn1Cc1ccco1 4.45%
CCc1ccc(OC(C)C(=O)Nc2ccc(S(=O)(=O)Nc3cc(C)on3)cc2)cc1 (stereo not given) -5.02%
CCOC(=O)c1sc2nc(CSCC(=O)OCc3ccc(C(=O)OC)o3)[nH]c(=O)c2c1C -1.2%
O=C(COC(=O)c1ccccn1)NNC(=O)c1ccc(Br)cc1 -0.344%
C[C@H](NC(=O)c1ccccc1)C(=O)OCC(=O)c1c[nH]c2ccccc12 -2.85%
O=C(NNC(=O)c1ccccc1O)c1ccccc1O -3.61%
CCN1CCN(C(=O)C2(NC(=O)Nc3cccc(F)c3)CCCCC2)CC1 -0.757%
CC(Oc1ccc2c(-c3ccccc3)cc(=O)oc2c1)C(=O)NC(Cc1c[nH]c2ccccc12)C(=O)O (stereo not given) 1.66%
O=C(COC(=O)c1ccco1)Nc1ccc(Cl)cn1 -5.62%
COc1ccccc1NC(=O)CN(c1ccccc1OC)S(=O)(=O)c1ccccc1 0.854%
Cc1ccc(OCCNC(=O)c2cccc(S(=O)(=O)N3CCN(Cc4ccccc4)CC3)c2)cc1 -4.14%
